Measurements taken from PubChem BioAssay (Tox21).
“And” between values parts separate entries of the source, which are not always exact repeats. Identical values can stand only once. Inconclusive results are not listed. Some structures have more than one record in an assay (separate samples or runs), and their calls can disagree. The source made the active and inactive calls. Unless noted, calls follow the shape of the dose curve; as a rule, active = well fitted curve in the direction sought with a large enough effect in the repeat runs; inconclusive = weak or mixed curves; inactive = no such curve, though single readings can be large; an effect the other way counts as inactive or inconclusive.

What was measured:
[1] = target: Thyrotropin receptor (Homo sapiens) (UniProt P16473); assay: qHTS assay to identify small molecule agonists of the thyroid stimulating hormone receptor (TSHR) signaling pathway (AID 1224843; calls by dose curve; also: nearly all actives have a fitted effect of over 45% in size; also: potency is read from the fitted curve at half-maximal effect)
Procedure, shortened: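 Screening of the Tox21 10K collection used HEK293 cells engineered with TSHR at 800 cells per well. After a 30-min room-temperature compound exposure, HTRF cAMP reagents were added and fluorescence recorded 1 h later.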

[2] = qHTS assay to identify small molecule agonists of the hypoxia (HIF-1) signaling pathway - cell viability counter screen (AID 1224844; calls by dose curve; also: nearly all actives have a fitted effect of over 50% in size; also: potency is read from the fitted curve at half-maximal effect)
Procedure, shortened: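 ME-180 HRE-bla cells, 2,000/well, 0.5% dialyzed FBS; 5 hr settle, 17 hr compound at 37C/5% CO2; CCF4-AM reporter read first, then CellTiter-Glo luminescence after 30 min RT.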

[3] = qHTS assay to identify small molecule agonists of the hypoxia (HIF-1) signaling pathway (AID 1224846; active = well fitted activation curve with a large enough effect in the signal ratio in the repeat runs, not every such curve was filed as active; the % refers to the signal ratio)
Procedure, shortened: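 Cell line: CellSensor HRE-bla ME-180; 2,000 cells/well; 0.5% dialyzed FBS; 5 h preincubation; DMSO compound pin transfer; 17 h, 37C, 5% CO2; CCF4-AM added; bla FRET signal scored for activation.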

[4] = qHTS assay to identify small molecule agonists of H2AX - cell viability counter screen (AID 1224847; calls by dose curve; also: nearly all actives have a fitted effect of over 30% in size; also: potency is read from the fitted curve at half-maximal effect)
Procedure, shortened: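 For this counter screen, overnight-attached CHO-K1 cells received test compounds (15 concentrations, 0.76% DMSO final); 3 hr later at 37C, CellTiter-Glo reagent was added and luminescence recorded after 30 min at room temperature.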

[5] = qHTS RealTime-Glo MT Cell Viability Assay in HepG2 cells - 24 hour (AID 1224867); also: nearly all actives have a fitted effect of over 50% in size; also: potency is read from the fitted curve at half-maximal effect
Procedure, shortened: (§1)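 Cell number in HepG2 cultures estimated from NanoLuc luminescence generated by metabolic reduction of a prosubstrate by living cells. The homogeneous, nonlytic format allowed repeated reads at 0, 8, 16, 24, 32 and 40 h of compound exposure.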

[6] = qHTS RealTime-Glo MT Cell Viability Assay in HEK293 cells - 32 hour (AID 1224868); also: nearly all actives have a fitted effect of over 50% in size; also: potency is read from the fitted curve at half-maximal effect
Procedure, shortened: (§2)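 Homogeneous bioluminescent viability format in HEK293 cells (600 cells/well). Following 5 h at 37 C/5% CO2, 23 nL compound was pintooled; the signal was measured repeatedly during 40 h incubation.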

[7] = A CellTox Green Cytotoxicity Assay to monitor cytotoxicity in HEK293 cells - 0 hour (AID 1224869); also: nearly all actives have a fitted effect of over 50% in size
Procedure, shortened: (§3)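 Nonlytic real-time cytotoxicity: HEK293 + CellTox Green reagent plated, 5 h preincubation, pintool compound addition (23 nL in DMSO), 37 C for 40 h, fluorescence measured at successive time points.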

[8] = qHTS RealTime-Glo MT Cell Viability Assay in HepG2 cells - 40 hour (AID 1224870); also: nearly all actives have a fitted effect of over 50% in size; also: potency is read from the fitted curve at half-maximal effect
Procedure, shortened: (§4)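 Real-time viability: cells seeded at 600 per well together with NanoLuc and cell-permeant prosubstrate, compounds added after 5 h incubation. Luminescence tracked at 0, 8, 16, 24, 32 and 40 h of exposure.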

[9] = A CellTox Green Cytotoxicity Assay to monitor cytotoxicity in HEK293 cells - 40 hour (AID 1224871); also: nearly all actives have a fitted effect of over 45% in size; also: potency is read from the fitted curve at half-maximal effect
Procedure, shortened: as §3

[10] = qHTS RealTime-Glo MT Cell Viability Assay in HEK293 cells - 16 hour (AID 1224872); also: nearly all actives have a fitted effect of over 50% in size; also: potency is read from the fitted curve at half-maximal effect
Procedure, shortened: as §2

[11] = qHTS RealTime-Glo MT Cell Viability Assay in HepG2 cells - 8 hour (AID 1224873); also: nearly all actives have a fitted effect of over 55% in size; also: potency is read from the fitted curve at half-maximal effect
Procedure, shortened: as §4

[12] = qHTS RealTime-Glo MT Cell Viability Assay in HEK293 cells - 40 hour (AID 1224874); conditions: RealTime-Glo luminescence; max response: stronger effect = lower value; also: nearly all actives have a fitted effect of over 50% in size; also: potency is read from the fitted curve at half-maximal effect
Procedure, shortened: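 Cells were seeded together with NanoLuc luciferase and a prosubstrate that viable cells reduce to a luciferase substrate. After a 5 h incubation at 37 C/5% CO2, compounds were added and luminescence was measured repeatedly during 40 h of treatment.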

[13] = A CellTox Green Cytotoxicity Assay to monitor cytotoxicity in HEK293 cells - 24 hour (AID 1224875); also: nearly all actives have a fitted effect of over 45% in size; also: potency is read from the fitted curve at half-maximal effect
Procedure, shortened: as §3

[14] = A CellTox Green Cytotoxicity Assay to monitor cytotoxicity in HepG2 cells - 16 hour (AID 1224876); also: nearly all actives have a fitted effect of over 45% in size; also: potency is read from the fitted curve at half-maximal effect
Procedure, shortened: (§5)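 Read-out is fluorescence of a cyanine dye excluded from live cells that stains DNA of dead HepG2 cells, with signal proportional to cytotoxicity. Plates were read at 0, 8, 16, 24, 32 and 40 h after compound addition.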

[15] = qHTS RealTime-Glo MT Cell Viability Assay in HepG2 cells - 32 hour (AID 1224877); also: nearly all actives have a fitted effect of over 55% in size; also: potency is read from the fitted curve at half-maximal effect
Procedure, shortened: as §1

[16] = A CellTox Green Cytotoxicity Assay to monitor cytotoxicity in HepG2 cells - 24 hour (AID 1224878); also: nearly all actives have a fitted effect of over 45% in size; also: potency is read from the fitted curve at half-maximal effect
Procedure, shortened: as §5

[17] = A CellTox Green Cytotoxicity Assay to monitor cytotoxicity in HepG2 cells - 40 hour (AID 1224879); also: nearly all actives have a fitted effect of over 40% in size; also: potency is read from the fitted curve at half-maximal effect
Procedure, shortened: as §5

[18] = qHTS assay to identify small molecule antagonists of the estrogen related receptor (ERR) signaling pathway from Tox21 library (AID 1224848); also: nearly all actives have a fitted effect of over 50% in size
Procedure, shortened: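 Antagonist-mode screen of the Tox21 10K library in an NTP-provided ERR reporter cell line; 18 h compound exposure at 37 C, luminescence measured with ONE-Glo.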

[19] = qHTS assay to identify small molecule agonists of the estrogen related receptor (ERR) signaling pathway from Tox21 library (AID 1224849; calls by dose curve; also: nearly all actives have a fitted effect of over 15% in size); conditions: ERR reporter cell line, ONE-Glo luciferase, 18 h
Procedure, shortened: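 ERR cells, 6 h pre-incubation 37 C/5% CO2; cpd in DMSO pinned; 18 h 37 C; ONE-Glo added, 30 min RT; luminescence read. Agonist mode, qHTS.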
% is scaled to controls: 0 for no effect and ±100 for the full control effect.

Chain of Thyrotropin receptor (Homo sapiens) (P16473 whole entry, looked up): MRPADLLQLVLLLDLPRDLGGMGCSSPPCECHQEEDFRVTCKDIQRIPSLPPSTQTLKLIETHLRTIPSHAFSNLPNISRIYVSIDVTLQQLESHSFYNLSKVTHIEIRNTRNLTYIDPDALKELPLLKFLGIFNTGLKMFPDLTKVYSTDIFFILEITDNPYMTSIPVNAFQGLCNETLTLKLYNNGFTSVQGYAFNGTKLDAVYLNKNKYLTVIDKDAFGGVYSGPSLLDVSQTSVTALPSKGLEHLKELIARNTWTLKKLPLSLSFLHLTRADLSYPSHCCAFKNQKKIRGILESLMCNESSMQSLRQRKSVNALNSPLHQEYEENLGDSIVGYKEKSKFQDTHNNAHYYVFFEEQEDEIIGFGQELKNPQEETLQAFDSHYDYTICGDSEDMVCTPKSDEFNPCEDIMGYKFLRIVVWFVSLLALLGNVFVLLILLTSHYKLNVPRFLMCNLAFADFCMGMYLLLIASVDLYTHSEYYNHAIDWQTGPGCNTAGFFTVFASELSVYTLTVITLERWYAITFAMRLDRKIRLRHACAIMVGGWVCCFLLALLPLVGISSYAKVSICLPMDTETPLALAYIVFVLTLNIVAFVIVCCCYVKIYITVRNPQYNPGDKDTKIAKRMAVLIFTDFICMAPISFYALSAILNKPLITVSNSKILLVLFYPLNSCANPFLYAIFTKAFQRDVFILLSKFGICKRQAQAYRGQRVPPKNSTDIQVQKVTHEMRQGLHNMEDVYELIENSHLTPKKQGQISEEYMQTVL

CCCCCCCC(=O)OCC(COC(=O)CCCCCCC)OC(=O)CCCCCCC
inactive: Potency [1] | Potency [2] | outcome [3] | Potency [4] | Potency [5] | Potency [6] | Potency [7] | Potency [8] | Potency [9] | Potency [10] | Potency [11] | max response [12] 4.45% and -0.248% and 1.22% | Potency [13] | Potency [14] | Potency [15] | Potency [16] | Potency [17]

CCCCC1(COC(=O)CCC(=O)O)C(=O)N(c2ccccc2)N(c2ccccc2)C1=O
inactive: Potency [1] | Potency [2] | Potency [4] | Potency [18] | activity change, positive = activation ([19]; at 42.5 µM (top of the series)) -6.77% | activity change, positive = activation ([19]; at 92.4 µM (top of the series)) 3.58% and -11.1% | Potency [5] | Potency [6] | Potency [7] | Potency [8] | Potency [9] | Potency [10] | Potency [11] | max response [12] 0.752% and 12.4% and 1.85% | Potency [13] | Potency [14] | Potency [15] | Potency [16] | Potency [17]

O=C1c2c(O)cccc2Cc2cccc(O)c21
inactive: Potency [1] | Potency [2] | Potency [4] | Potency [5] | Potency [6] | Potency [7] | Potency [8] | Potency [9] | Potency [10] | Potency [11] | max response [12] -2.74% and 0.603% and 0.249% | Potency [13] | Potency [14] | Potency [15] | Potency [16] | Potency [17]

CCCCCCCCCCCC[N+](C)(C)Cc1ccccc1
active: Potency [1] 30 µM and 37.4 µM | Potency [2] 53.9 µM | Potency [4] 98.8 µM and 110 µM and 49.2 µM | Potency [5] 12.1 µM and 21.2 µM and 8.49 µM | Potency [6] 3.4 µM and 2.99 µM and 2.13 µM | Potency [8] 8.54 µM and 16.8 µM and 6.74 µM | Potency [9] 42.8 µM and 47.4 µM and 23.9 µM | Potency [10] 24.1 µM and 23.8 µM and 8.49 µM | Potency [11] 48 µM and 53.2 µM and 26.8 µM | Potency [12] 1.91 µM and 2.12 µM and 1.9 µM | Potency [13] 42.8 µM and 47.4 µM and 23.9 µM | Potency [14] 21.5 µM and 26.7 µM and 19 µM | Potency [15] 9.58 µM and 18.9 µM and 6.74 µM | Potency [16] 19.1 µM and 23.8 µM and 10.7 µM | Potency [17] 13.5 µM and 18.9 µM and 8.49 µM
inactive: Potency [7]

CCOC(N)=O
inactive: Potency [1] | Potency [2] | outcome [3] | Potency [4] | Potency [5] | Potency [6] | Potency [7] | Potency [8] | Potency [9] | Potency [10] | Potency [11] | max response [12] 6.85% and 12.6% and -3.78% | Potency [13] | Potency [14] | Potency [15] | Potency [16] | Potency [17]

CCCc1cc(=O)[nH]c(=S)[nH]1
inactive: Potency [1] | Potency [2] | Potency [4] | Potency [5] | Potency [6] | Potency [7] | Potency [8] | Potency [9] | Potency [10] | Potency [11] | max response [12] 1.97% and 2.41% and 2.9% | Potency [13] | Potency [14] | Potency [15] | Potency [16] | Potency [17]

NC1CCCCC1
inactive: Potency [2] | outcome [3] | Potency [4] | Potency [5] | Potency [6] | Potency [7] | Potency [8] | Potency [9] | Potency [10] | Potency [11] | max response [12] 1.81% [middle of 4 runs] | Potency [13] | Potency [14] | Potency [15] | Potency [16] | Potency [17]
194 nM (active) and inactive: Potency [1]

CCCCOC(=O)c1ccc(O)cc1
24.8 µM (active) and inactive: Potency [10]
49.6 µM (active) and inactive: Potency [9]
active: Potency [6] 24.8 µM | Potency [12] 24.8 µM and 21.9 µM
inactive: Potency [1] | Potency [2] | Potency [4] | Potency [5] | Potency [7] | Potency [8] | Potency [11] | Potency [13] | Potency [14] | Potency [15] | Potency [16] | Potency [17]

Cc1cn([C@H]2C=C[C@@H](CO)O2)c(=O)[nH]c1=O
inactive: Potency [1] | Potency [2] | Potency [4] | Potency [5] | Potency [6] | Potency [7] | Potency [8] | Potency [9] | Potency [10] | Potency [11] | max response [12] 3.84% and 0.681% | Potency [13] | Potency [14] | Potency [15] | Potency [16] | Potency [17]
